Experimental data published in PubChem BioAssay (NCATS).
Where “and” joins values, the source holds several entries; their conditions need not be identical. Equal entries are not always repeated. Records with an inconclusive call do not appear. Calls of active or inactive are those of the source. Unless noted, the call rests on the fitted dose curve; in most records, active means well fitted curve in the direction sought with a large enough effect; inconclusive means small, poorly fitted or top-dose-only effect, or another doubt; inactive means no such curve, though single readings can be large; an effect the other way counts as inactive or inconclusive.

Tests used:
[1] = system: UISO; experiment: qHTS assay to identify novel small-molecules to repurpose for Merkel cell carcinoma treatment (AID 1296009); conditions: MCC and control cell lines, CellTiter-Glo viability, 72 h; series mostly up to 46 µM; further: nearly all actives have a fitted effect of over 60% in size; further: potency means the concentration at half of the fitted maximal effect
Outline: (§1)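 Luminescence from CellTiter-Glo, read 10 min after addition at room temperature, reported viability following a 72 hr, 37 degree celsius treatment with NPC or MIPE compounds in titration; values normalized to plate controls.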

[2] = Drug repurposing screens with cells derived from glioblastoma tumor samples (AID 1345199); conditions: GBM patient neurospheres viability, ATP luminescence, 48 h; further: nearly all actives have a fitted effect of over 40% in size; further: potency means the concentration at half of the fitted maximal effect; on activity, negative = cell killing: on the % scale 0 is the no-effect control and ±100 the full control effect
Outline: (§2)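 Primary testing used CD133+ neurospheres from four GBM patients, seven concentrations, 48 h exposure and ATP-based viability; confirmation added three slower-growing patient lines.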

[3] = system: WaGa; experiment: qHTS assay to identify novel small-molecules to repurpose for Merkel cell carcinoma treatment (AID 1296009); conditions: MCC and control cell lines, CellTiter-Glo viability, 72 h; series mostly up to 46 µM; further: nearly all actives have a fitted effect of over 60% in size; further: potency means the concentration at half of the fitted maximal effect
Outline: as §1

[4] = qHTS assay to identify inhibitors of the type 1 interferon - major histocompatibility complex class I in skeletal muscle: Counter screen cell viability and HiBit confirmation (AID 1347412); conditions: iHSKM muscle cells + IFN-b, HiBiT or CellTiter-Glo, 24 h; for activity change, negative = inhibition: at 45.9 µM (top of the series); further: potency means the concentration at half of the fitted maximal effect; on activity change, negative = inhibition: on the % scale 0 is the no-effect control and ±100 the full control effect; on all read-outs here: nearly all actives have a fitted effect of over 60% in size
Outline: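 CRISPR HLA-B*08:01-HiBit immortalized human myoblasts (C25cl48) stimulated with 4 ng/ml IFN-beta and compounds (12-point 1:3, top 46 uM final) for 24 h at 37 C. Duplicate plates read by HiBit lytic luminescence or CellTiter Glo ATP.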

[5] = system: PA-1; experiment: Primary qHTS to identify gynecologic anti-cancer compounds using libraries of approved drugs and bioactive compounds (AID 1345084); conditions: Gynecologic cancer cell panel viability, ATPlite luminescence, 48 h; series mostly up to 57.5 µM; further: nearly all actives have a fitted effect of over 55% in size; further: potency means the concentration at half of the fitted maximal effect
Outline: (§3)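 Five-concentration response, 48 h; readout is ATP-driven luciferase luminescence.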

[6] = biological target: Nuclear receptor subfamily 1 group I member 2 (Rattus norvegicus) (UniProt Q9R1A7); experiment: qHTS assay for small molecule activators of the rat pregnane X receptor (rPXR) signaling pathway (AID 651751; call rule not given here; further: 0% is about no effect); conditions: rPXR reporter cells, luciferase (One-Glo), 24 h
Nuclear receptor subfamily 1 group I member 2 (Rattus norvegicus), sequence (Q9R1A7 whole entry, looked up): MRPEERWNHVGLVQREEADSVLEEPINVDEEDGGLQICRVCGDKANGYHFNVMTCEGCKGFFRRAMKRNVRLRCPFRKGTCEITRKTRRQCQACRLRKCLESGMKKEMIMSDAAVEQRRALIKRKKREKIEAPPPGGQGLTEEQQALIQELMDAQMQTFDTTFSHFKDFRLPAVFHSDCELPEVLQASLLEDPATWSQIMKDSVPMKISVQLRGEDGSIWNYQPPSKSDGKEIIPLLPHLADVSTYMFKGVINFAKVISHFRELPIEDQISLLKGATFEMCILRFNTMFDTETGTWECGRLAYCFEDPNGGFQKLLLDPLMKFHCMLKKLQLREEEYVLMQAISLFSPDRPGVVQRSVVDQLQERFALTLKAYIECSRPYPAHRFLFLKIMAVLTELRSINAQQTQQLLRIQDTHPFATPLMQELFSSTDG

[7] = system: C33A; experiment: Primary qHTS to identify gynecologic anti-cancer compounds using libraries of approved drugs and bioactive compounds (AID 1345084); conditions: Gynecologic cancer cell panel viability, ATPlite luminescence, 48 h; series mostly up to 57.5 µM; further: nearly all actives have a fitted effect of over 55% in size; further: potency means the concentration at half of the fitted maximal effect
Outline: as §3

[8] = system: CASKI; experiment: as above; conditions: Gynecologic cancer cell panel viability, ATPlite luminescence, 48 h; series mostly up to 57.5 µM
Outline: as §3

[9] = system: Es-2; experiment: as above; conditions: Gynecologic cancer cell panel viability, ATPlite luminescence, 48 h; series mostly up to 57.5 µM
Outline: as §3

[10] = system: HeLa; experiment: as above; conditions: Gynecologic cancer cell panel viability, ATPlite luminescence, 48 h; series mostly up to 57.5 µM
Outline: as §3

[11] = system: Hek293T; experiment: as above; conditions: Gynecologic cancer cell panel viability, ATPlite luminescence, 48 h, control line for the selectivity index; series mostly up to 57.5 µM
Outline: as §3

[12] = system: JEG-3; experiment: as above; conditions: Gynecologic cancer cell panel viability, ATPlite luminescence, 48 h; series mostly up to 57.5 µM
Outline: as §3

[13] = system: OV90; experiment: as above; conditions: Gynecologic cancer cell panel viability, ATPlite luminescence, 48 h; series mostly up to 57.5 µM
Outline: as §3

[14] = system: SKOV3; experiment: as above; conditions: Gynecologic cancer cell panel viability, ATPlite luminescence, 48 h; series mostly up to 57.5 µM
Outline: as §3

[15] = system: Tov112D; experiment: as above; conditions: Gynecologic cancer cell panel viability, ATPlite luminescence, 48 h; series mostly up to 57.5 µM
Outline: as §3

[16] = system: astro; experiment: Drug repurposing screens with cells derived from glioblastoma tumor samples (AID 1345199); conditions: viability, ATP luminescence, 48 h; series mostly up to 45.9 µM; further: nearly all actives have a fitted effect of over 40% in size; further: potency means the concentration at half of the fitted maximal effect; on activity, negative = cell killing: on the % scale 0 is the no-effect control and ±100 the full control effect
Outline: as §2

[17] = system: Tov-21-G; experiment: Primary qHTS to identify gynecologic anti-cancer compounds using libraries of approved drugs and bioactive compounds (AID 1345084); conditions: Gynecologic cancer cell panel viability, ATPlite luminescence, 48 h; series mostly up to 57.5 µM; further: nearly all actives have a fitted effect of over 55% in size; further: potency means the concentration at half of the fitted maximal effect
Outline: as §3

[18] = system: CAOV3; experiment: as above; conditions: Gynecologic cancer cell panel viability, ATPlite luminescence, 48 h; series mostly up to 57.5 µM
Outline: as §3

[19] = qHTS assay for small molecule activators of the human pregnane X receptor (PXR) signaling pathway (AID 720659; call rule not given here; further: 0% is about no effect)
[20] = at 46.1 µM (top of the series), tumour line C
[21] = at 45.9 µM (top of the series), tumour line B
[22] = at 45.9 µM (top of the series), tumour line D
[23] = at 46 µM (top of the series), tumour line A

O=C(O)c1c(Cl)c(Cl)c(Cl)c(Cl)c1-c1c2cc(I)c(=O)c(I)c-2oc2c(I)c(O)c(I)cc12
inactive: Potency [1] | activity, negative = cell killing [2, 20] -28.5%

c1cc(-c2sc(-c3ccncc3)c(-c3ccncc3)c2-c2ccncc2)ccn1
inactive: Potency [3]

CNC(=O)c1ccccc1Sc1ccc2c(C=Cc3ccccn3)n[nH]c2c1
active: Potency [3] 11.8 µM

NC(CO)(CO)CCc1ccc(Sc2cccc(OCc3ccccc3)c2)cc1Cl
active: Potency [3] 5.26 µM

O=C1C(Cl)=C(NCCN2CCOCC2)C(=O)c2ncccc21
active: Potency [1] 8.33 µM | Potency ([4]; HiBiT) 5.57 µM | Potency ([4]; Viability) 5.57 µM

CCC(=O)NC[C@H](Cc1ccc(OCCc2nc(-c3ccccc3)oc2C)cc1)NC(C)=CC(=O)c1ccc(C(F)(F)F)cc1
active: Potency [3] 4.69 µM

O=C1c2ccccc2-[n+]2ccc3c([nH]c4ccccc43)c21
active: Potency [1] 0.662 µM | Potency [3] 2.35 µM | Potency ([4]; HiBiT) 1.57 µM | Potency ([4]; Viability) 2.22 µM

COc1cc2c(cc1OC)CN(CCc1ccc(NC(=O)c3cc(OC)c(OC)cc3NC(=O)c3cnc4ccccc4c3)cc1)CC2
active: Potency [5] 11.2 µM
inactive: Potency [1] | Potency [3]

Cc1cnc(C(=O)O)c[n+]1[O-]
inactive: Potency [1] | Potency [3] | activity, negative = cell killing [2, 21] -12.7% and -17.2% and -5.56% | activity, negative = cell killing [2, 22] -2.04% and 1.27% and -4.74% | activity, negative = cell killing [2, 23] -14.3% and -47.1% | activity, negative = cell killing [2, 20] -29.9% and -17.2% and -16.5%

C[C@]12CCC3c4ccc(O)cc4CCC3C1CCC2=O (some centres not stated)
inactive: Potency [3]

O=c1cc(-c2ccccc2)oc2cc(O)cc(O)c12
inactive: Potency [1] | Potency [3] | max response [6] -2.91%

O=C1NC(=O)C(=Cc2cccc(C(F)(F)F)c2)S1
inactive: Potency [3]

CC=C(C)C(=O)O[C@H]1C(C)=C[C@]23C(=O)[C@@H](C=C(CO)[C@@H](O)[C@]12O)[C@H]1[C@@H](C[C@H]3C)C1(C)C
inactive: Potency [3]

COc1cc2ncnc(Nc3ccc(F)c(Cl)c3)c2cc1OCCCN1CCOCC1
inactive: Potency [7] | Potency [8] | Potency [9] | Potency [10] | Potency [11] | Potency [12] | Potency [13] | Potency [5] | Potency [15] | activity, negative = cell killing [2, 20] -12.4%
active: Potency [1] 26.6 µM | Potency [14] 10 µM | Potency ([2]; tumour line A) 5.62 µM | Potency ([2]; tumour line B) 17.8 µM | Potency ([2]; tumour line D) 8.91 µM

NS(=O)(=O)c1ccc(NC2=CC(=O)c3ccccc3C2=O)cc1
active: Potency [1] 2.64 µM | Potency ([4]; HiBiT) 3.52 µM | Potency ([4]; Viability) 4.97 µM

CN1[C@@H]2CCC[C@@H]1CC(NC(=O)c1nn(C)c3ccccc13)C2 (some centres not stated)
inactive: Potency [1] | Potency [3] | activity, negative = cell killing [2, 21] 0.357% | activity, negative = cell killing [2, 22] 2.65% | activity, negative = cell killing [2, 20] -11.6% | Potency [16]
active: Potency ([2]; tumour line A) 12.6 µM

COc1cc2ncnc(-n3nc(-c4ccccn4)nc3N)c2cc1OC
inactive: Potency [3] | Potency [7] | Potency [8] | Potency [9] | Potency [10] | Potency [11] | Potency [12] | Potency [13] | Potency [5] | Potency [17] | Potency [15]

COc1ccc(C2CC(c3ccccc3)=NN2c2ccc(S(N)(=O)=O)cc2)cc1 (configuration not stated)
inactive: Potency [3] | Potency [7] | Potency [8] | Potency [9] | Potency [10] | Potency [11] | Potency [12] | Potency [13] | Potency [5] | Potency [14] | Potency [17] | Potency [15]

NC(=O)c1cccc2[nH]c(-c3ccc([C@H]4CCCN4)cc3F)nc12
active: Potency [3] 20.9 µM | Potency [7] 17.8 µM | Potency [18] 28.2 µM | Potency [8] 12.6 µM | Potency [9] 31.6 µM | Potency [11] 17.8 µM | Potency [12] 14.1 µM | Potency [13] 14.1 µM | Potency [5] 12.6 µM | Potency [17] 14.1 µM | Potency [15] 12.6 µM

CC1(C)CCC2=C(O1)c1ccccc1C(=O)C2=O
active: Potency [3] 26.4 µM | Potency ([4]; HiBiT) 22.2 µM | Potency ([4]; Viability) 24.9 µM

CN[C@@H](C)C(=O)N[C@H]1CN(C(=O)CC(C)C)CC[C@H]2CC[C@@H](C(=O)NC(c3ccccc3)c3ccccc3)N2C1=O
inactive: Potency [7] | Potency [9] | Potency [11] | Potency [12] | Potency [13]
active: Potency [14] 7.94 µM | Potency [17] 5.62 µM

COc1ccc(Cc2nccc3cc(OC)c(OC)cc23)cc1OC
inactive: activity change, negative = inhibition ([4]; HiBiT) -26.2% | activity change, negative = inhibition ([4]; Viability) -0.43%

Cc1c(NC(=O)c2ccc(C(C)(C)C)cc2)cccc1-c1cn(C)c(=O)c(Nc2ccc(C(=O)N3CCOCC3)cc2)n1
inactive: Potency [3] | Potency [7] | Potency [8] | Potency [9] | Potency [10] | Potency [11] | Potency [12] | Potency [13] | Potency [5] | Potency [14] | Potency [17] | Potency [15]

CNC1CCC(N(Cc2cccc(-c3ccncc3)c2)C(=O)c2sc3c(F)ccc(F)c3c2Cl)CC1 (configuration not stated)
inactive: Potency [3] | Potency [7] | Potency [8] | Potency [10] | Potency [12] | Potency [14] | Potency [15] | activity change, negative = inhibition ([4]; HiBiT) -27.3%

CO[C@H]1C=CO[C@@]2(C)Oc3c(C)c(O)c4c(O)c(c5c(c4c3C2=O)NC2(CCN(CC(C)C)CC2)N=5)=NC(=O)C(C)=CC=C[C@H](C)[C@H](O)[C@@H](C)[C@@H](O)[C@@H](C)[C@H](OC(C)=O)[C@H]1C
inactive: Potency [7] | Potency [8] | Potency [9] | Potency [10] | Potency [11] | Potency [12] | Potency [13] | Potency [5] | Potency [14] | Potency [17] | Potency [15]

O=c1cc(CN2CCOCC2)occ1OCCCCCSc1ccnc2cc(C(F)(F)F)ccc12
active: Potency [11] 31.6 µM
inactive: Potency [17] | Potency [15]

COCCOC(=O)C1=C(C)NC2=C(C(=O)CC(c3ccccc3OC)C2)C1c1cccc(O)c1 (configuration not stated)
inactive: Potency [7] | Potency [8] | Potency [9] | Potency [11] | Potency [12] | Potency [13] | Potency [5] | Potency [17] | Potency [15]

O=c1c(O)c(-c2ccc(O)cc2)oc2cc(O)cc(O)c12
active: Potency [3] 3.72 µM
inactive: max response [6] 0.424% and -1.67%

CC(C)OC(=O)C(C)(C)Oc1ccc(C(=O)c2ccc(Cl)cc2)cc1
inactive: Potency [7] | Potency [18] | Potency [8] | Potency [10] | Potency [12] | Potency [13] | Potency [5] | Potency [14] | Potency [17] | Potency [15] | activity, negative = cell killing [2, 21] -21.9% | Potency [16] | max response [6] -0.28%
active: Potency ([2]; tumour line A) 11.2 µM

CC(=O)N(C)C1(c2ccccc2)CCN(CCC[C@]2(c3ccc(Cl)c(Cl)c3)CCCN(C(=O)c3ccccc3)C2)CC1
active: Potency [8] 22.4 µM | Potency [14] 22.4 µM
inactive: Potency [3]

O=c1[nH]cnc2c1ncn2[C@H]1CC[C@@H](CO)O1
inactive: Potency [7] | Potency [8] | Potency [9] | Potency [10] | Potency [11] | Potency [12] | Potency [13] | Potency [5] | Potency [14] | Potency [17] | Potency [15] | activity, negative = cell killing [2, 21] -2.39% | activity, negative = cell killing [2, 22] 8.81% | activity, negative = cell killing [2, 23] -25.7% | activity, negative = cell killing [2, 20] -15.1% | max response [6] -1.01% and 3.56% | outcome [19]

Cc1ccn(-c2ccc(-c3ncco3)cc2)c(=O)c1-c1ccc2nc(N)ncc2c1
active: Potency [5] 11.2 µM | Potency [14] 3.55 µM | Potency [17] 11.2 µM
inactive: Potency [3] | Potency [10] | Potency [11] | Potency [12] | Potency [13] | Potency [15]
